30 molecules from ChEMBL document CHEMBL3988442, “University of Dundee, Small-Polar-MMV Screening Library” (2021) can be followed below.

In all, about 38,000 compounds went through this assay and about 1,200 (3.2%) showed an effect of 50% or more. The median lay at about -58%. This excerpt belongs to a sample that is enriched for strong results.

This assay deals with Plasmodium falciparum. The experiment in a line: Calibr Malaria Delayed Death Assay SOP. The class given is functional, organism-based. Further details: scale not given: in the data most compounds retested in dose-response had high values. Conditions: concentration 4.99e-06 (unit not given; other assays of the set use mol/L).
Turning to `CC(=O)N1CCC(C(=O)NCc2ncc(-c3ccccc3)o2)CC1`, the “Percent Effect” value is reported as -123.2%.
For `O=C(c1cccc2ncccc12)N1CCC(Nc2cccnn2)CC1` the value was -119.6%.
Turning to `O=C(Cc1ccc2c(c1)OCCO2)NC1CCCC1`, the “Percent Effect” value is -102.8%.
For `Cn1cc(CN2CCC3(CCCCN3S(C)(=O)=O)CC2)cn1` the value was -156.9%.
Next, `O=C(NCCN1CCOCC1)c1ccc(-n2ccc3ccccc32)s1`: 6.644%; `CCN1CCC2(CC1)CC(NC(=O)N(C)C)c1cc(C)ccc12.O=C(O)C(F)(F)F` (stereo not given): -8.453%.
Next, `CCC(NC(=O)CC(F)(F)F)c1ccccc1OCC(=O)N1CCCC1` (stereo not given): 15.61%; `Fc1cnc(N2CCCC3(CN(Cc4ccccc4)CCO3)C2)nc1.O=C(O)C(F)(F)F` (stereo not given): -95.68%; `CC(C)N1CCC2(CC1)CC(=O)N(Cc1cc(F)cc(F)c1)C2`: 31.53%.
For `O=C(CCN1CCCC1C1CCCCC1)N1CCc2sccc2C1` (stereo not given), the “Percent Effect” value is listed as 58.84%.
For `O=C(NCc1cc[nH]n1)N1CCN(c2ncccn2)CC1` the value was -98.04%; for `O[C@@H]1CN(Cc2cc(Cl)cc3cccnc23)C[C@@H]1O`, -71.8%; for `CCc1ccccc1OCCNCCc1c[nH]cn1`, 69.73%.
For `CCOCCOC(C)C(=O)Nc1ccnn1-c1ccccc1C` (stereo not given), the “Percent Effect” value is listed as -67.54%.
Regarding `C[C@@H]1CN(C(=O)c2cc(Cn3ccc4ccccc43)[nH]n2)C[C@H](C)O1`, the “Percent Effect” value was -126.8%.
Next, `Cc1c(F)cc(C(=O)O)cc1S(=O)(=O)Nc1ccc(F)c(C#N)c1`: -35.67%; `Cc1cccc(-n2ncc3c(=O)n(CCN4CCCCC4)cnc32)c1C`: -32.3%.
Next, `CCc1nc(CC(=O)N2CCCC2c2c(C)nn(C)c2OC)cs1` (stereo not given): -39.25%; `CC1c2ncc(Cn3cccn3)n2CCN1Cc1ccccn1.O=C(O)C(F)(F)F.O=C(O)C(F)(F)F` (stereo not given): -97.72%; `CC(C)n1[nH]c(=O)c2c1NC(=O)CC2c1ccncc1` (stereo not given): -11.96%.
For `FC(F)(F)c1ccc2nc([C@H]3CCN(C4CCCCC4)C3)[nH]c2c1` the value was 83.6%; for `CN(C)CCC(Nc1nc(N)nc2c1CCNCC2)c1ccccc1` (stereo not given), -67.64%; for `Cc1cc(C)n(C2CN(CC(O)Cn3cccn3)C2)n1` (stereo not given), -132.3%.
In the case of `CC(c1ccc(F)cc1F)N1CCN(CCC(=O)O)CC1.Cl` (stereo not given), the “Percent Effect” value was -12.88%.
Next, `Cc1ccc(N2CC[C@H](OCC3CC3)[C@@H]2Cc2cccnc2)nn1.O=C(O)C(F)(F)F`: -86.08%; `Cc1cccc(S(=O)(=O)N2Cc3nccn3CC(CN(C)C)C2)c1` (stereo not given): 1.767%; `CC(C)NC(=O)N1CC[C@@H]2CN(S(C)(=O)=O)CCO[C@@H]2C1`: -58.18%.
For `Cc1cnn(CC(C)NCc2nc(-c3cccs3)no2)c1` (stereo not given) the value was -78.64%; for `O=C(NC1CC1)N1CCn2c(Cn3cccn3)cnc2C1.O=C(O)C(F)(F)F`, -67.84%; for `CN(C[C@@H]1CCC[C@@H]2CN(Cc3cccnc3)C[C@@H]21)C1CC1.O=C(O)C(F)(F)F.O=C(O)C(F)(F)F`, 55.19%.
